From PubChem BioAssay
Unmarked numbers belong to inactive results. A call without a number means that no potency is given here. For part of these data: Potency and affinity values are given separately. Active and inactive are the calls of the source. Unless noted, the rule behind the calls is not given here.

Columns and labels:
[1] = antimalarial activity against Dd2 strain (AID 2302;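 active = growth inhibition above 50% at the single 2 µM test dose, taken to imply half-maximal potency below 2 µM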); details: P. falciparum Dd2 in RBCs, LDH growth readout, 72 h; at 2 µM; active compounds read high
[2] = HepG2 cytotoxicity, primary screen, cytotoxicity control for P. falciparum antimalarial project, cell-based, ATP luminescence (AID 2303;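 active = inhibition above 50%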); details: HepG2 viability, 24-48 h, at 10 µM, active compounds read high
[3] = target: L-lactate dehydrogenase (Plasmodium falciparum (isolate CDC / Honduras)) (UniProt Q27743); assay: PfLDH activity inhibition – cell lysate, 3D7 strain, counter-screen for P. falciparum growth inhibition project (AID 2304); details: P. falciparum 3D7 crude extract, LDH APAD/NBT absorbance; at 2 µM; active compounds read high
[4] = inhibition of 3D7 malaria parasite growth – strain 3D7 (AID 2306); details: P. falciparum 3D7 erythrocytic growth, LDH absorbance, 72 h; at 2 µM; active compounds read high
[5] = target: Calcium-dependent protein kinase 1 (Plasmodium falciparum (isolate 3D7)) (UniProt P62344); assay: PfCDPK1 kinase inhibitors, biochemical, TCAMS library (AID 1159585; cut-off not given, nearly all actives have IC50 up to about 0.98 µM;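 note: inhibitors leave more ATP so luminescence rises with inhibition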); details: recombinant PfCDPK1, Kinase-Glo ATP depletion luminescence
[6] = target: Plasmodium falciparum protein kinase 6 (PK6, PF3D7_1337100) (UniProt Q8IDW1); assay: PfPK6 kinase inhibitors, biochemical, TCAMS library (AID 1159586); details: recombinant PfPK6, Kinase-Glo ATP depletion luminescence
[7] = target: Protein kinase 7 (PK7), Plasmodium falciparum 3D7 (PF3D7_0213400) (UniProt Q7YTF7); assay: inhibition of Plasmodium PK7 catalytic activity – biochemical, TCAMS antimalarial set, Kinase-Glo luminescence (AID 1159587); details: recombinant PfPK7, Kinase-Glo ATP depletion luminescence
[8] = target: Calcium-dependent protein kinase 4 (Plasmodium falciparum (isolate 3D7)) (UniProt Q8IBS5); assay: PfCDPK4 kinase inhibitors, biochemical, TCAMS library (AID 1159588; cut-off not given, nearly all actives have IC50 up to about 0.91 µM); details: recombinant PfCDPK4, Kinase-Glo ATP depletion luminescence
Sequence of Calcium-dependent protein kinase 4 (Plasmodium falciparum (isolate 3D7)) (Q8IBS5 whole entry, looked up): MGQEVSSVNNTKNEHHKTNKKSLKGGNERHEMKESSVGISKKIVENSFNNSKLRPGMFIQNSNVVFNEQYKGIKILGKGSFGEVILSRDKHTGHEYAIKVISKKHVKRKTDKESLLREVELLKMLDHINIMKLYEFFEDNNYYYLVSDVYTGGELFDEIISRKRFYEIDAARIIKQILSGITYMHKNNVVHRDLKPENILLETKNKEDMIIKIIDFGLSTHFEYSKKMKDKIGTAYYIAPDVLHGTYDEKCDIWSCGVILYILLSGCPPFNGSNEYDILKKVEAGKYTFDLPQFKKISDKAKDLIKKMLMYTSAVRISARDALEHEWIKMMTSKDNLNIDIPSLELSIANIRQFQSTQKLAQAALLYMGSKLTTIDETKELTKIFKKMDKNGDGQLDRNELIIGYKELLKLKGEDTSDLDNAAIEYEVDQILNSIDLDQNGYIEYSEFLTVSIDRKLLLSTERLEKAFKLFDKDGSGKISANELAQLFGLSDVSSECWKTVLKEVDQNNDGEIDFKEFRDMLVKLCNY

Sequence of Protein kinase 7 (PK7), Plasmodium falciparum 3D7 (PF3D7_0213400) (Q7YTF7 1-343): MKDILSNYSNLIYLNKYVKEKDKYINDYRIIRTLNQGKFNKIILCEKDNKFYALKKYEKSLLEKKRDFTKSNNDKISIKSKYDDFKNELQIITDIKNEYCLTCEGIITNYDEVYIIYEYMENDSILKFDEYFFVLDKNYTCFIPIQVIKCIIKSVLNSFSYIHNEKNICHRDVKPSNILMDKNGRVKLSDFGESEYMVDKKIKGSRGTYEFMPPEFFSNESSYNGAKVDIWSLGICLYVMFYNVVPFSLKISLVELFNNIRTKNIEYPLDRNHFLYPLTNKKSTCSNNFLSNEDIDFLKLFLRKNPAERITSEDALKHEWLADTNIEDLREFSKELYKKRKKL
Sequence of L-lactate dehydrogenase (Plasmodium falciparum (isolate CDC / Honduras)) (Q27743 whole entry, looked up): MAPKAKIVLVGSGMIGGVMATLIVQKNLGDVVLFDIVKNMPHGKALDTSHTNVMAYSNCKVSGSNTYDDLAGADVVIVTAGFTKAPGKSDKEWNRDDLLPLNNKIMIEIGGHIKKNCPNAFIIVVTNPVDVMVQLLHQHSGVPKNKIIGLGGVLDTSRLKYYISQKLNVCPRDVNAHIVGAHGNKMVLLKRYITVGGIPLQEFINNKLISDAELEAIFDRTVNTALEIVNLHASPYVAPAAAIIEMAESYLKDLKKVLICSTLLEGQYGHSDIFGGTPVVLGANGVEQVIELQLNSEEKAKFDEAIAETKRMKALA
Sequence of Plasmodium falciparum protein kinase 6 (PK6, PF3D7_1337100) (Q8IDW1 1-305): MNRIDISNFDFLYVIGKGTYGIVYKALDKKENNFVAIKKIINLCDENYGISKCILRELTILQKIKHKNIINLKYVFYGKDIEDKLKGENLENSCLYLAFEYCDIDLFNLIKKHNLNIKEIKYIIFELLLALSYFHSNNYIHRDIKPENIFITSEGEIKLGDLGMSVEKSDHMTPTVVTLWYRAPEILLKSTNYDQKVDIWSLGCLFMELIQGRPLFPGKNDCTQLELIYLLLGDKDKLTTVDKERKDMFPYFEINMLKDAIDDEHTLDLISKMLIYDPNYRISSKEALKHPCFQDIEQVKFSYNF
Sequence of Calcium-dependent protein kinase 1 (Plasmodium falciparum (isolate 3D7)) (P62344 whole entry, looked up): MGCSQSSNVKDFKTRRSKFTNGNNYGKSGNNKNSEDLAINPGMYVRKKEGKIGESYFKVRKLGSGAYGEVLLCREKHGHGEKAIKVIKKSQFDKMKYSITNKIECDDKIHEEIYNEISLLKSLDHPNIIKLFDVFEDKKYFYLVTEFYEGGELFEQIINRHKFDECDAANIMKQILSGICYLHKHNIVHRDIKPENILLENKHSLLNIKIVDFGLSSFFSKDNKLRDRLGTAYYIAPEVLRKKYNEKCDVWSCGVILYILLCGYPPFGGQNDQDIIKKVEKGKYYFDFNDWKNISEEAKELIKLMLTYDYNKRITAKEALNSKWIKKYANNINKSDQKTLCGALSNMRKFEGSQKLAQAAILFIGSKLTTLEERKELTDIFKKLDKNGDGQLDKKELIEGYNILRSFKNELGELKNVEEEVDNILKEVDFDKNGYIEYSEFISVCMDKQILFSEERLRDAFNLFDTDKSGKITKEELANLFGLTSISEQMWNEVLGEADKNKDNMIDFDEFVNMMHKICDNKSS

O=C(Nc1nc(-c2ccccn2)cc2ccccc12)c1cccc(Cl)c1
growth inhibition [1]: 72% (active) | inhibition [2]: 59% (active) | inhibition [3]: -3% | growth inhibition [4]: 96% (active) | outcome [5]: inactive | outcome [6]: inactive | outcome [7]: inactive | outcome [8]: inactive

O=C(/C=C/c1ccc(Cl)c(Cl)c1)N1CCC(CN2CCC(Cc3cc4ccccc4[nH]3)CC2)CC1
growth inhibition [1]: 56% (active) | inhibition [2]: 49% | inhibition [3]: -3% | growth inhibition [4]: 96% (active) | outcome [5]: inactive | outcome [6]: inactive | outcome [7]: inactive | outcome [8]: inactive

Cc1[nH]c(C)c(-c2ccc(S(=O)(=O)c3ccc(Cl)cc3)cc2)c(=O)c1Cl
growth inhibition [1]: 96% (active) | inhibition [2]: -5% | inhibition [3]: 9% | growth inhibition [4]: 98% (active) | outcome [5]: inactive | outcome [6]: inactive | outcome [7]: inactive | outcome [8]: inactive

COc1ccc2nccc([C@@H](O)CN3CCC(NCc4cc5oc(=O)[nH]c5cc4F)CC3)c2c1
growth inhibition [1]: 4% | inhibition [2]: -9% | inhibition [3]: -2% | growth inhibition [4]: 99% (active) | outcome [5]: inactive | outcome [6]: inactive | outcome [7]: inactive | outcome [8]: inactive

N=C(N)c1ccc(NN=Cc2ccc(Oc3ccc(C(=N)N)cc3)cc2)cc1
growth inhibition [1]: 100% (active) | inhibition [2]: 18% | inhibition [3]: 0% | growth inhibition [4]: 99% (active) | outcome [5]: inactive | outcome [6]: inactive | outcome [7]: inactive | outcome [8]: inactive

Cc1cccc2[nH]c(-c3cccc(-c4cccc(C(=O)NCc5nccn5C)c4)c3)nc12
growth inhibition [1]: 50% (active) | inhibition [2]: 22% | inhibition [3]: 8% | growth inhibition [4]: 99% (active) | outcome [5]: inactive | outcome [6]: inactive | outcome [7]: inactive | outcome [8]: inactive

N#Cc1ccc(CN2CCCN(Cc3cccc(NC(=O)c4cc5ccccc5s4)c3)CC2)cc1
growth inhibition [1]: 36% | inhibition [2]: 31% | inhibition [3]: 0% | growth inhibition [4]: 97% (active) | outcome [5]: inactive | outcome [6]: inactive | outcome [7]: inactive | outcome [8]: inactive

Oc1ccc(-c2cc(-c3ccc(O)cc3)nc(-c3ccccc3)n2)cc1
growth inhibition [1]: 97% (active) | inhibition [2]: 0% | inhibition [3]: -1% | growth inhibition [4]: 96% (active) | outcome [5]: inactive | outcome [6]: inactive | outcome [7]: inactive | outcome [8]: inactive

C=Cc1c(C2CCN(CCCCNC(=O)c3ccc(-c4ccc(C#N)cc4)cc3)CC2)ccc2c1CCCC2
growth inhibition [1]: 75% (active) | inhibition [2]: 75% (active) | inhibition [3]: 1% | growth inhibition [4]: 94% (active) | outcome [5]: inactive | outcome [6]: inactive | outcome [7]: inactive | outcome [8]: inactive

CO/C(=C\C=C\c1cc2cc(Cl)c(Cl)cc2[nH]1)C(=O)NCCN1CCCCC1
growth inhibition [1]: 86% (active) | inhibition [2]: 16% | inhibition [3]: 1% | growth inhibition [4]: 81% (active) | outcome [5]: inactive | outcome [6]: inactive | outcome [7]: inactive | outcome [8]: inactive

CCCc1cc(OC)c(C[C@@H]2c3cc(O)c(Cl)cc3CCN2C)cc1OC
growth inhibition [1]: 98% (active) | inhibition [2]: 3% | inhibition [3]: 8% | growth inhibition [4]: 98% (active) | outcome [5]: inactive | outcome [6]: inactive | outcome [7]: inactive | outcome [8]: inactive

Cc1ccc(NC(=O)Nc2ccc(Br)cc2)cc1OCCN(C)C
growth inhibition [1]: 15% | inhibition [2]: 13% | inhibition [3]: -1% | growth inhibition [4]: 84% (active) | outcome [5]: inactive | outcome [6]: inactive | outcome [7]: inactive | outcome [8]: inactive

CNC(=O)c1cc(Nc2nnc(-c3ccc(C)c(S(=O)(=O)NC4CCCCC4)c3)c3ccccc23)ccc1OC
growth inhibition [1]: 61% (active) | inhibition [2]: -10% | inhibition [3]: 5% | growth inhibition [4]: 87% (active) | outcome [5]: inactive | outcome [6]: inactive | outcome [7]: inactive | outcome [8]: inactive

Cc1ccc(NC(=O)c2ccc(CN3CCCN(Cc4cccc(O)c4)CC3)cc2)cc1
growth inhibition [1]: 31% | inhibition [2]: 39% | inhibition [3]: -5% | growth inhibition [4]: 90% (active) | outcome [5]: inactive | outcome [6]: inactive | outcome [7]: inactive | outcome [8]: inactive

COCCCN=C(N)c1ccc(NC(=O)c2ccc(C(=O)Nc3ccc(C(N)=NCCCOC)cc3)cc2)cc1
growth inhibition [1]: 99% (active) | inhibition [2]: 33% | inhibition [3]: -2% | growth inhibition [4]: 100% (active) | outcome [5]: inactive | outcome [6]: inactive | outcome [7]: inactive | outcome [8]: inactive

O=C(N[C@H]1CCN(Cc2ccc(OCCCN3CCCCC3)cc2)C1)c1cc(Cl)cc(Cl)c1
growth inhibition [1]: 35% | inhibition [2]: 13% | inhibition [3]: -1% | growth inhibition [4]: 99% (active) | outcome [5]: inactive | outcome [6]: inactive | outcome [7]: inactive | outcome [8]: inactive

Cc1cc(N[C@@H](Cc2ccccc2)C(=O)NCCOc2ccccc2)nc(NCC2CCCCC2)n1
growth inhibition [1]: 75% (active) | inhibition [2]: 30% | inhibition [3]: -1% | growth inhibition [4]: 100% (active) | outcome [5]: inactive | outcome [6]: inactive | outcome [7]: inactive | outcome [8]: inactive

C[C@@H]1CN(c2cnn(Cc3ccc(NC(=O)Nc4cccc(C(F)(F)F)c4)cc3)c(=O)c2Cl)C[C@H](C)N1
growth inhibition [1]: 31% | inhibition [2]: -10% | inhibition [3]: -7% | growth inhibition [4]: 86% (active) | outcome [5]: inactive | outcome [6]: inactive | outcome [7]: inactive | outcome [8]: inactive

COCCN(C(=O)Cc1cccs1)C(C(=O)NCc1ccc(OC)cc1)c1ccc(C(C)C)cc1 (stereo not drawn)
growth inhibition [1]: 59% (active) | inhibition [2]: -13% | inhibition [3]: 4% | growth inhibition [4]: 96% (active) | outcome [5]: inactive | outcome [6]: inactive | outcome [7]: inactive | outcome [8]: inactive

Cc1ccc2c(=O)c3cc(C)ccc3[nH]c2c1
growth inhibition [1]: 94% (active) | inhibition [2]: 10% | inhibition [3]: 5% | growth inhibition [4]: 96% (active) | outcome [5]: inactive | outcome [6]: inactive | outcome [7]: inactive | outcome [8]: inactive

CCSc1nc2sc3c(c2c(=O)n1-c1ccccc1)CCN(C)C3
growth inhibition [1]: 71% (active) | inhibition [2]: 16% | inhibition [3]: -3% | growth inhibition [4]: 83% (active) | outcome [5]: inactive | outcome [6]: inactive | outcome [7]: inactive | outcome [8]: inactive
